Test results published in PubChem BioAssay (Tox21).
Inconclusive results are not listed. Where a call stands in place of a potency, no number is given. Values without a mark were called inactive. Active and inactive are the calls of the source. The call rests on the fitted dose curve; in most records, active means well fitted curve in the direction sought with a large enough effect in the repeat runs; inconclusive means weak or mixed curves; inactive means no such curve, though single readings can be large; an effect the other way counts as inactive or inconclusive. Non-standard residues stand in square brackets, D forms with d. Residues, ends and D or L forms follow the SMILES beside them. *: point of attachment. Sta = CC(C)C[C@H](N)[C@@H](O)CC(=O)O; Isovaleryl = CC(C)CC(=O)*

Assays:
[1] = qHTS assay to identify small molecule agonists of the RXR signaling pathway - cell viability counter screen (AID 1159529); further: nearly all actives have a fitted effect of over 50% in size; further: potency means the concentration at half of the fitted maximal effect
Summary of the method: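 Counter screen: CellTiter-Glo luminescence. Cells: RXR-alpha-UAS-bla HEK 293T. Medium: 2% charcoal-stripped FBS. Treatment: 16 h, 37 C. Reagent incubation: 30 min, RT.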

[2] = qHTS assay to identify small molecule antagonists of the retinoid acid receptor (RAR) signaling pathway - cell viability counter screen (AID 1159551); further: nearly all actives have a fitted effect of over 35% in size
Summary of the method: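 Seed C3RL4 cells; next day add compound, then retinol to 1 uM final; incubate 6 h at 37 C; add CellTiter-Glo; read luminescence after 30 min at RT.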

[3] = qHTS assay to identify small molecule antagonists of the retinoic acid receptor (RAR) signaling pathway (AID 1159552; further: nearly all actives have a fitted effect of over 50% in size)
Summary of the method: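 Antagonism of retinol-induced RARE reporter activity was measured in C3RL4 cells. Exposure to compounds and 1 uM final retinol lasted 6 hr at 37 C, with luminescence as endpoint.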

[4] = qHTS assay to identify small molecule agonists of the retinoic acid receptor (RAR) signaling pathway (AID 1159553); further: potency means the concentration at half of the fitted maximal effect
Summary of the method: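 Activation of retinol signaling was monitored via a RARE luciferase reporter in C3RL4 cells. After 6 hr compound treatment at 37 C, detection reagent was added for 30 min at room temperature before luminescence reading.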

[5] = qHTS assay to identify small molecule antagonists of the estrogen related receptor (ERR) signaling pathway from Tox21 library - cell viability counter screen (AID 1224834); further: nearly all actives have a fitted effect of over 30% in size
Summary of the method: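 CellTiter-Fluor fluorescence measured; ERR cells; 17.5 h compound incubation at 37 C; 30 min reagent step.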

[6] = molecular target: Luciferin 4-monooxygenase (Photinus pyralis) (UniProt P08659); experiment: qHTS assay to identify small molecule inhibitors of firefly luciferase (AID 1224835); further: nearly all actives have a fitted effect of over 25% in size; further: potency means the concentration at half of the fitted maximal effect
Sequence of Luciferin 4-monooxygenase (Photinus pyralis) (P08659 whole entry, looked up): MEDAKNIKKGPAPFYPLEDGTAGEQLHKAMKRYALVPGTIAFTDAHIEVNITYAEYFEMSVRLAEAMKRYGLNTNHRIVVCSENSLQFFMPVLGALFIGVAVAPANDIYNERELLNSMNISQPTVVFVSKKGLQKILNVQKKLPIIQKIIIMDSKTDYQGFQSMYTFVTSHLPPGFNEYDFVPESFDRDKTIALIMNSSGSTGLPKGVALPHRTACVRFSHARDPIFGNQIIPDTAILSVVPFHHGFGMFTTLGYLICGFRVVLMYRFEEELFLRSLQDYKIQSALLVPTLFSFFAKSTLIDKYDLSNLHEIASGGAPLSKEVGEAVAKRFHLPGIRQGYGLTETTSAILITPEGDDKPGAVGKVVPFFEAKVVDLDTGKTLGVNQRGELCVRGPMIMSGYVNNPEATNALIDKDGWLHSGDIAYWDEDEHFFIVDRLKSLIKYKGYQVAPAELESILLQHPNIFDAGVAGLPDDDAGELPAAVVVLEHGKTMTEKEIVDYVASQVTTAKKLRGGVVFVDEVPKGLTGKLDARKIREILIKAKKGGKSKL
Summary of the method: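 Biochemical qHTS: compounds run as interplate titrations against purified firefly enzyme, with D-luciferin and ATP each at its KM concentration. Light output recorded by CCD imaging.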

[7] = qHTS assay to identify small molecule agonists of the constitutive androstane receptor (CAR) signaling pathway - cell viability counter screen (AID 1224836); further: series mostly up to about 92 µM; nearly all actives have a fitted effect of over 45% in size
Summary of the method: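 Double-stable HepG2 hepatoma cells (hCAR plus CYP2B6-2.2kb) are treated for 23 h at 37 C with test compounds in 15-point concentration series. PK11195 at 0.75 uM final is co-added. Cell viability is quantified by CellTiter-Fluor.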

[8] = qHTS assay to identify small molecule antagonists of the constitutive androstane receptor (CAR) signaling pathway - cell viability counter screen (AID 1224837); further: series mostly up to about 92 µM; nearly all actives have a fitted effect of over 45% in size
Summary of the method: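 Using CellTiter-Fluor, viability is scored in HepG2 cells stably carrying hCAR and a 2.2kb CYP2B6 reporter after 23 hr compound exposure across 15 concentrations, with CITCO present at 50 nM.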

[9] = molecular target: Nuclear receptor subfamily 1 group I member 3 (Homo sapiens) (UniProt Q14994); experiment: qHTS assay to identify small molecule antagonists of the constitutive androstane receptor (CAR) signaling pathway (AID 1224838);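 further: HepG2 cells stably expressing hCAR with CYP2B6 luciferase reporter stimulated by CITCO; nearly all actives have a fitted effect of over 40% in size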
Sequence of Nuclear receptor subfamily 1 group I member 3 (Homo sapiens) (Q14994 whole entry, looked up): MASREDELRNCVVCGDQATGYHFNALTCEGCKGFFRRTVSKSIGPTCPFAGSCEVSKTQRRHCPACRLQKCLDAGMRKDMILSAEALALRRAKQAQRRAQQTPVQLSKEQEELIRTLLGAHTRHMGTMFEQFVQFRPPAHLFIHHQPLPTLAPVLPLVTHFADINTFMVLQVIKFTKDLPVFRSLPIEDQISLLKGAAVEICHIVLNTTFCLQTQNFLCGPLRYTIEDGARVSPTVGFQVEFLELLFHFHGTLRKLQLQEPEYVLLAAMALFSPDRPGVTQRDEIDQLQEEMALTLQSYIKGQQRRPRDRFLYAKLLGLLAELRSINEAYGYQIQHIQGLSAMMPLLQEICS
Summary of the method: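 Reporter luminescence was quantified after 24 h exposure of hCAR/CYP2B6-2.2kb double-stable HepG2 cells to compounds at 15 concentrations in the presence of 50 nM CITCO final.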

[10] = molecular target: Nuclear receptor subfamily 1 group I member 3 (Homo sapiens) (UniProt Q14994); experiment: qHTS assay to identify small molecule agonists of the constitutive androstane receptor (CAR) signaling pathway (AID 1224839); further: nearly all actives have a fitted effect of over 15% in size; further: potency means the concentration at half of the fitted maximal effect
Summary of the method: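 Readout: firefly luciferase luminescence via ONE-Glo. System: HepG2 double-stable for hCAR and CYP2B6-2.2kb. Conditions: 15-point compound titration, PK11195 at 0.75 uM final, 24 h incubation.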

| Structure (SMILES) | Potency [1] | outcome [2] | outcome [3] | Potency [4] | outcome [5] | Potency [6] | outcome [7] | outcome [8] | outcome [9] | Potency [10] |
| --- | --- | --- | --- | --- | --- | --- | --- | --- | --- | --- |
| CNC(=O)c1c(I)c(NC(C)=O)c(I)c(C(=O)O)c1I | inactive | inactive | inactive | inactive | inactive | inactive | inactive | inactive | – | – |
| CC(=O)Oc1ccc(C(C)=O)cc1 | inactive | inactive | inactive | inactive | inactive | inactive | inactive | inactive | inactive | inactive |
| CCCCCCCOC(C)=O | inactive | inactive | inactive | inactive | inactive | inactive | inactive | inactive | – | – |
| COc1cc(S(N)(=O)=O)cc(C(=O)O)c1OC | inactive | inactive | inactive | inactive | inactive | inactive | inactive | inactive | – | – |
| CCN1CCN(C(=O)N[C@@H](C(=O)N[C@@H]2C(=O)N3[C@@H]2SC(C)(C)[C@H]3C(=O)O)c2ccccc2)C(=O)C1=O | inactive | inactive | inactive | inactive | inactive | inactive | inactive | inactive | – | – |
| Nc1ccc(C(=O)NCC(=O)O)cc1 | inactive | inactive | inactive | inactive | inactive | inactive | inactive | inactive | – | – |
| C=CCCCCCCCCOC(C)=O | inactive | inactive | inactive | inactive | inactive | inactive | inactive | inactive | – | – |
| C[Si](C)(C)O[Si](O)(O)O | inactive | inactive | inactive | inactive | inactive | inactive | inactive | inactive | – | – |
| CCCCCCC(=O)c1ccccc1 | inactive | inactive | inactive | 54.5 µM (active) | inactive | 7.1 µM (active) | inactive | inactive | inactive | – |
| BrCCOc1ccccc1 | inactive | inactive | inactive | inactive | inactive | inactive | inactive | inactive | – | – |
| CCCCOCCCC | inactive | inactive | inactive | inactive | inactive | inactive | inactive | inactive | inactive | inactive |
| CC(C)(C)c1ccc(C(=O)CCCCl)cc1 | inactive | inactive | inactive | 5.96 µM (active) | inactive | 7.76 µM (active) | inactive | inactive | inactive | 21.1 µM (active) |
| CCOC(=O)CN1CCCC1=O | inactive | inactive | inactive | inactive | inactive | inactive | inactive | inactive | inactive | inactive |
| O=S(=O)(O)c1cc(I)c(O)c2ncccc12 | inactive | inactive | inactive | inactive | inactive | inactive | inactive | inactive | – | – |
| O=C(c1ccccc1)c1cccc(O)c1 | inactive | inactive | inactive | inactive | inactive | inactive | inactive | inactive | inactive | – |
| Cc1ccc2ccccc2n1 | inactive | inactive | inactive | inactive | inactive | inactive | inactive | inactive | inactive | inactive |
| CSC(=O)c1cccc2nnsc12 | inactive | inactive | inactive | inactive | inactive | inactive | inactive | inactive | inactive | inactive |
| CCN1CCN(C(=O)N[C@@H](C(=O)N[C@@H]2C(=O)N3C(C(=O)O)=C(CSc4nnnn4C)CS[C@H]23)c2ccc(O)cc2)C(=O)C1=O | inactive | inactive | inactive | inactive | inactive | inactive | inactive | inactive | – | – |
| CC(O)C(CO)C(C)O (stereo not drawn) | inactive | inactive | inactive | inactive | inactive | inactive | inactive | inactive | – | – |
| O=C1CCCc2c(O)cccc21 | inactive | inactive | inactive | inactive | inactive | inactive | inactive | inactive | inactive | inactive |
| COC(C)(C)CC(C)=O | inactive | inactive | inactive | inactive | inactive | inactive | inactive | inactive | inactive | inactive |
| CC1(C)S[C@@H]2[C@H](NC(=O)Cc3ccccc3)C(=O)N2[C@H]1C(=O)O (tested in a mixture with another compound) | inactive | inactive | inactive | inactive | inactive | inactive | inactive | inactive | inactive | – |
| CC(C)(C)c1ccc(N)cc1 | inactive | inactive | inactive | inactive | inactive | inactive | inactive | inactive | inactive | inactive |
| C=CC(=O)OCC[N+](C)(C)C | inactive | inactive | inactive | inactive | inactive | inactive | inactive | inactive | – | – |
| Cc1ccc(N)nc1 | inactive | inactive | inactive | inactive | inactive | inactive | inactive | inactive | – | – |
| CCC(C)(C)C | inactive | inactive | inactive | inactive | inactive | inactive | inactive | inactive | – | – |
| C=CC(=O)OCCOCCOCC | inactive | inactive | inactive | inactive | inactive | inactive | inactive | inactive | – | – |

| Structure (SMILES) | Potency [1] | outcome [2] | outcome [3] | Potency [4] | outcome [5] | Potency [6] | outcome [7] | outcome [8] | outcome [9] | Potency [10] |
| --- | --- | --- | --- | --- | --- | --- | --- | --- | --- | --- |
| COCc1nnc(-c2ccc[n+]([O-])c2)n1-c1c(Cl)c(Cl)cc2[nH]c(=O)c(=O)[nH]c12 | inactive | inactive | inactive | inactive | inactive | inactive | inactive | inactive | – | – |
| Cc1ccc2cccnc2c1 | inactive | inactive | inactive | inactive | inactive | inactive | inactive | inactive | inactive | inactive |
| CC(C)C[P+](C)(CC(C)C)CC(C)C | inactive | inactive | inactive | inactive | inactive | inactive | inactive | inactive | inactive | – |
| CCc1ccc(CC)cc1 | inactive | inactive | inactive | inactive | inactive | inactive | inactive | inactive | – | – |
| CC(=O)c1ccc(O)c(C(N)=O)c1 | inactive | inactive | inactive | inactive | inactive | inactive | inactive | inactive | – | – |
| CCCCCCCCCCCCCCBr | inactive | inactive | inactive | inactive | inactive | inactive | inactive | inactive | – | – |
| Cc1nc2ccc(Cl)cc2[nH]1 | inactive | inactive | inactive | inactive | inactive | inactive | inactive | inactive | inactive | – |
| Cc1ccccc1C#N | inactive | inactive | inactive | inactive | inactive | inactive | inactive | inactive | inactive | inactive |
| CC(=O)Nc1ccc(OCCOCCOc2ccc(NC(C)=O)cc2)cc1 | inactive | inactive | inactive | inactive | inactive | inactive | inactive | inactive | inactive | inactive |
| Cc1nnc(C(=O)NC(C)(C)c2nc(C(=O)NCc3ccc(F)cc3)c(O)c(=O)n2C)o1 | inactive | inactive | inactive | 33.5 µM (active) | inactive | inactive | inactive | inactive | – | – |
| NS(=O)(=O)c1cc2c(cc1C(F)(F)F)NCNS2(=O)=O | inactive | inactive | inactive | inactive | inactive | inactive | inactive | inactive | – | – |
| CCCC(=O)CC | inactive | inactive | inactive | inactive | inactive | inactive | inactive | inactive | inactive | inactive |
| CCCCCCCCC1CO1 (stereo not drawn) | inactive | inactive | inactive | inactive | inactive | inactive | inactive | inactive | inactive | inactive |
| Cc1ccc(O)c([N+](=O)[O-])c1 | 24.8 µM (active) | inactive | inactive | inactive | inactive | inactive | inactive | inactive | inactive | inactive |
| CC/C=C\CCOC(=O)c1ccccc1 | inactive | inactive | inactive | 68.6 µM (active) | inactive | 7.1 µM (active) | inactive | inactive | inactive | inactive |
| CC(C)(O)CCCC1=CCC(C=O)CC1 (stereo not drawn) | inactive | inactive | inactive | inactive | inactive | inactive | inactive | inactive | inactive | inactive |
| N=C(N)N | inactive | inactive | inactive | inactive | inactive | inactive | inactive | inactive | inactive | inactive |
| CCc1ncc(C)[nH]1 | inactive | inactive | inactive | inactive | inactive | inactive | inactive | inactive | inactive | inactive |
| COC(=O)c1ccccc1Cl | inactive | inactive | inactive | inactive | inactive | inactive | inactive | inactive | inactive | inactive |
| O=C(O)COc1ccc2ccccc2c1 | inactive | inactive | inactive | inactive | inactive | 39.9 µM (active) | inactive | inactive | inactive | inactive |
| COc1cc(NS(=O)(=O)c2ccc(N)cc2)ncn1 | inactive | inactive | inactive | inactive | inactive | inactive | inactive | inactive | inactive | inactive |
| CC(C)CC(=O)N[C@H](C(=O)N[C@H](C(=O)N[C@@H](CC(C)C)[C@@H](O)CC(=O)N[C@@H](C)C(=O)N[C@@H](CC(C)C)[C@@H](O)CC(=O)O)C(C)C)C(C)C (Isovaleryl-VV[Sta]A[Sta]-OH) | inactive | inactive | inactive | inactive | inactive | inactive | inactive | inactive | inactive | inactive |
| CCCCC(CC)CCC(CC(C)C)OS(=O)(=O)O (stereo not drawn) | inactive | inactive | inactive | inactive | inactive | inactive | inactive | inactive | inactive | inactive |
| Cc1ccc(S(=O)(=O)NC(=O)NN2CC3CCCC3C2)cc1 (stereo not drawn) | inactive | inactive | inactive | inactive | inactive | inactive | inactive | inactive | inactive | inactive |
| C/C=C/C(=O)CCCC | inactive | inactive | inactive | inactive | inactive | inactive | inactive | inactive | inactive | inactive |
| CCCCCCCCCCCBr | inactive | inactive | inactive | inactive | inactive | inactive | inactive | inactive | inactive | inactive |
